From the supplement of paper PMC9262897, “Low-cost anti-mycobacterial drug discovery using engineered E. coli” (Nature Communications, 2022)
Where a name gives a salt, the structure may show the parent alone. ± gives the standard deviation of the averaged measurements.

These compounds were tested on E. coli TESEC Mtb Alr (assay: growth (OD600 after 10 h); higher = more growth (less inhibition)). Settings: arabinose 10000000 nM; compound 0.1 mM; raw OD600 reference: median of DMSO wells […], cell-free background 0.052.
Experimental: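 TESEC Mtb Alr E. coli (ΔaraC ΔtolC ΔentC Δalr ΔdadX, arabinose-inducible Mtb Alr) or the Alr+ wild-type control strain, grown in defined M9-fructose medium without D-alanine in 96-well plates with Prestwick library compounds at 0.1 mM and 1% DMSO. Low Alr induction is 0.1 µM arabinose and high induction is 10 mM arabinose.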

| SMILES | growth |
| --- | --- |
| N=c1nc(N2CCCCC2)cc(N)n1O [Minoxidil] | 0.379 ± 0.034 |
| CC(=O)NC[C@H]1CN(c2ccc(N3CCOCC3)c(F)c2)C(=O)O1 [Linezolid] | 0.0531 ± 0.0013 |
| CC(O)(P(=O)(O)O)P(=O)(O)O [Etidronic acid, disodium salt] | 0.261 ± 0.056 |
| COc1ccc2cc([C@@H](C)C(=O)O)ccc2c1 [(R) -Naproxen sodium salt] | 0.317 ± 0.0088 |
| NC1CCN(c2nc3c(cc2F)c(=O)c(C(=O)O)cn3-c2ccc(F)cc2F)C1 (centres undefined) [Tosufloxacin hydrochloride] | 0.0578 ± 0.0027 |
| O=C(NCCNCC(O)COc1ccc(O)cc1)N1CCOCC1 (centres undefined) [Xamoterol hemifumarate] | 0.326 ± 0.0053 |
| Cc1cc2cc3c(C)cc(=O)oc3c(C)c2o1 [Trioxsalen] | 0.324 ± 0.024 |
| CCCCC(=O)O[C@H]1CC[C@H]2[C@@H]3CCc4cc(O)ccc4[C@H]3CC[C@]12C [Estradiol Valerate] | 0.38 ± 0.0047 |
| CCCc1ncc(C[n+]2ccccc2C)c(N)n1 [Amprolium hydrochloride] | 0.376 ± 0.028 |
| COC1=C(OC)C(=O)C(CCCCCCCCCCO)=C(C)C1=O [Idebenone] | 0.0513 ± 0.001 |
| CC(N/C(=N\C#N)Nc1ccncc1)C(C)(C)C (centres undefined) [Pinacidil] | 0.359 ± 0.036 |
| C[C@H]1C[C@H]2[C@@H]3CCC4=CC(=O)C=C[C@]4(C)[C@@]3(F)[C@@H](O)C[C@]2(C)[C@@]1(O)C(=O)CO [Betamethasone] | 0.257 ± 0.0044 |
| Fc1ccc(C(c2ccc(F)cc2)N2CCN(C/C=C/c3ccccc3)CC2)cc1 [Flunarizine dihydrochloride] | 0.128 ± 0.014 |
| CCC(NC(C)C)C(O)c1ccc(O)c(O)c1 (centres undefined) [Isoetharine mesylate salt] | 0.344 ± 0.019 |
| C[C@H]1O[C@@H](O[C@H]2[C@@H](O)C[C@H](O[C@H]3[C@@H](O)C[C@H](O[C@H]4CC[C@@]5(C)[C@H](CC[C@@H]6[C@@H]5C[C@@H](O)[C@]5(C)[C@@H](C7=CC(=O)OC7)CC[C@]65O)C4)O[C@@H]3C)O[C@@H]2C)C[C@H](O)[C@@H]1O [Digoxin] | 0.329 ± 0.044 |
| CC(C)(O/N=C(\C(=O)N[C@@H]1C(=O)N2C(C(=O)[O-])=C(C[n+]3ccccc3)CS[C@H]12)c1csc(N)n1)C(=O)O [Ceftazidime pentahydrate] | 0.0727 ± 0.0092 |
| Cc1cccc(C)c1NC(=O)C(C)N (centres undefined) [Tocainide hydrochloride] | 0.307 ± 0.023 |

| SMILES | growth |
| --- | --- |
| CCCCNc1cc(C(=O)O)cc(S(N)(=O)=O)c1Oc1ccccc1 [Bumetanide] | 0.333 ± 0.02 |
| CCCSc1ccc2[nH]c(NC(=O)OC)nc2c1 [Albendazole] | 0.419 ± 0.054 |
| O=c1[nH]cc(F)c(=O)[nH]1 [5-fluorouracil] | 0.134 ± 0.013 |
| CCN(CC)CCOC(=O)C(c1ccccc1)c1ccccc1 [Adiphenine hydrochloride] | 0.313 ± 0.051 |
| CCCCc1cc2ccccc2c(OCCN(C)C)n1 [Dimethisoquin hydrochloride] | 0.308 ± 0.011 |
| Nc1ccc(S(=O)(=O)Nc2nccs2)cc1 [Sulfathiazole] | 0.343 ± 0.02 |
| Nc1c2c(nc3ccccc13)CCCC2 [Tacrine hydrochloride] | 0.37 ± 0.017 |
| O=C(O)c1cc(/N=N/c2ccc(S(=O)(=O)Nc3ccccn3)cc2)ccc1O [Sulfasalazine] | 0.349 ± 0.017 |
| Oc1c(Cl)cc(Cl)c(Cl)c1Cc1c(O)c(Cl)cc(Cl)c1Cl [Hexachlorophene] | 0.0602 ± 0.0016 |
| CC(C)(C)NC(=O)[C@@H]1C[C@@H]2CCCC[C@@H]2CN1C[C@@H](O)[C@H](Cc1ccccc1)NC(=O)[C@H](CC(N)=O)NC(=O)c1ccc2ccccc2n1 [Saquinavir mesylate] | 0.0539 ± 0.0034 |
| CN1CCN(C2=Nc3cc(Cl)ccc3Nc3ccccc32)CC1 [Clozapine] | 0.32 ± 0.011 |
| COc1ccc(C2CNC(=O)C2)cc1OC1CCCC1 (centres undefined) [Rolipram] | 0.311 ± 0.019 |
| C[C@H](Cc1cc2c(c(C(N)=O)c1)N(CCCO)CC2)NCCOc1ccccc1OCC(F)(F)F [Silodosin] | 0.329 ± 0.018 |
| COCCCOc1ccnc(C[S+]([O-])c2nc3ccccc3[nH]2)c1C (centres undefined) [Rabeprazole Sodium salt] | 0.152 ± 0.035 |
| O=C(O)c1cccnc1Nc1cccc(C(F)(F)F)c1 [Niflumic acid] | 0.0999 ± 0.0073 |
| C[C@]12CC[C@@H]3c4ccc(O)cc4C[C@@H](CCCCCCCCC[S+]([O-])CCCC(F)(F)C(F)(F)F)[C@H]3[C@@H]1CC[C@@H]2O (some centres undefined) [Fulvestrant] | 0.355 ± 0.028 |
| CC(C)(C)NCC(O)COc1cccc2c1CC(O)C(O)C2 (centres undefined) [Nadolol] | 0.384 ± 0.015 |
